# Test results: ChEMBL document CHEMBL4513216, “Probing the Open Global Health Chemical Diversity Library for Multistage-Active Starting Points for Next-Generation Antimalarials” (ACS Infect Dis, 2020)
# Hit rate of the full screen: of about 68,000 compounds, about 2,700 (4%) showed an effect of 50% or more. The sample as a whole holds a higher share of strong results than the screen did.
# System: Plasmodium berghei
# Experiment: Screen against P. berghei liver stage (PbLuc), transformed with Luciferase, at 2uM
# Assay type: functional, HepG2
# Conditions: tested at 2 uM
row,SMILES,INHIBITION [%]
1,CCN1CCCC(O)(CNCc2ccncc2)C1 (stereo not drawn),50.02
2,Cc1cnc(C(=O)NCC2CCOc3ccccc3C2)cn1 (stereo not drawn),10.05
3,CCc1noc(C(C)N2CCN(c3ncnc4sccc34)CC2)n1 (stereo not drawn),52.89
4,CS(=O)(=O)N1CCN(c2cc(-n3cccc3)ncn2)CC1,19.08
5,Cc1nc(CN2CCN(S(=O)(=O)N3CCCCC3)CC2)oc1C,54.44
6,CCC1CN(CC(=O)NCCOC)CCO1 (stereo not drawn),36.09
7,O=C(N1CCOCC1)N1CCc2ncnc(NC3CCC3)c2CC1,24.36
8,COCCNc1ncc(-c2cccc(F)c2)c(-c2nccn2C)n1,27.12
9,CCc1ccc(C(=O)Nc2cccc(CN3CCCC3C(N)=O)c2)cc1 (stereo not drawn),10.61
10,Cc1cc(CN2C[C@@H]3COC[C@]3(COCc3csc(C)n3)C2)no1,1.74
11,CC(NC1CCN(CCS(C)(=O)=O)CC1)c1ccc(Cl)cc1 (stereo not drawn),-26.72
12,CCOC(=O)NC(CNC(=O)c1ncccn1)CC(C)C (stereo not drawn),2.41
13,CN1CCC(Cc2noc(CCc3nc4ccccc4nc3O)n2)CC1,-14
14,CCCc1cc(CNC2CCN(c3cc(C(C)C)nc(C)n3)CC2)on1,-8.34
15,Cc1cc(NCCNc2ccc(C#N)cn2)nc(C)n1,21.81
16,CN(C)C[C@H]1C[C@@H]2CN(C(=O)c3ccno3)C[C@@H]2O1,-30.38
17,Cc1nc(NC(=O)c2c(-n3cnnn3)sc3c2CCCC3)sc1C,76.25
18,COCc1cncc2c1CCN(Cc1ccccn1)C2,0.3
19,COc1cc(S(=O)(=O)N2CCc3ccc(Cl)cc32)cc(C(=O)O)c1OC,6.3
20,CCCN1CCCC1Cn1nc(C)cc1C (stereo not drawn),60.23
21,CC(C)c1nc(C2CCCN2Cc2nccn2CC(F)(F)F)no1 (stereo not drawn),-20.05
22,COc1ccc(F)c(CN2CCC(c3cc(O)nc(C)n3)C2)c1 (stereo not drawn),25.87
23,CCC(C)NC(=O)CCc1ccc(OCC(F)(F)F)c(OC)c1 (stereo not drawn),51.94

row,SMILES,INHIBITION [%]
1,COc1ccc(Cl)cc1NCCC(=O)NCCNc1cnccn1,-22.83
2,Cc1ccc2c(c1)C1(CCNCC1)CN2C(=O)CN(C)C,15.58
3,O=C(Cc1ccccn1)N1CCc2nc(-c3cnccn3)nc(O)c2C1,41.31
4,Cc1cccc(NC(=O)N2CCC3(CC(=O)N(c4ccsc4)C3)C2)c1 (stereo not drawn),1.29
5,Cc1cnc(CNc2ncc(C)c(-c3cnn(C)c3)n2)cn1,-20.35
6,COC1CN(C(=O)OCC(C)C)CCC(=O)N(C)c2ccccc21 (stereo not drawn),-16.76
7,CC(=O)N1CCN(C(=O)C2CCN(c3cccnn3)C2)CC1 (stereo not drawn),-4.8
8,COc1ccc(OCCN(C)Cc2nc3c(cnn3C)c(=O)[nH]2)cc1,72.31
9,CN(C)S(=O)(=O)N1CCC(c2nnc(C(F)(F)F)o2)CC1,14.97
10,CNc1nc(C(=O)NCC2CCOc3ccccc3C2)cs1 (stereo not drawn),76.82
11,COc1ccccc1CN1CC[C@H]2C[C@H](C(=O)N3CCCC3)O[C@H]2C1,15.89
12,Cc1nnc(SCCC(=O)N(C)Cc2ccc(F)cc2Cl)[nH]1,52.98
13,CCc1ncc(CN2CCN(c3cc(NC4CC4)nc(N)n3)CC2)cn1,-18.65
14,CNc1nccnc1C1CCN(C(C)C)CC1,-5.95
15,COc1ccccc1C(=O)NC(CC(=O)O)c1cccs1 (stereo not drawn),24.31
16,COc1cc2c(nn1)CCN(Cc1noc(CC(C)C)n1)C2,65.76
17,c1ccc(Cc2cccc(C3CCCN3C3CCOCC3)n2)cc1 (stereo not drawn),44.16
18,COc1ccnc(N2CCN(C(=O)Cc3ccsc3)CC2)n1,25.61
19,O=C1C[C@H]2[C@@H](CCN2C(=O)Cc2cccs2)N1Cc1ccncc1,17.77
20,CCc1cc(CN2C[C@@H]3CC[C@H]2CN(C2Cc4ccccc4C2)C3)on1,36.79
21,COCc1ncc(CN2CC[C@@](O)(COC)C(C)(C)C2)cn1,-20.75
22,COc1ccc(NC(C)c2ccc(C#N)cc2)cc1N1CCCC1=O (stereo not drawn),-50.8
23,Cn1nc2c(cc1=O)CN(c1ncnc3ccsc13)CC2,-37.96

row,SMILES,INHIBITION [%]
1,Cc1cn2c(n1)C(CNCC1=Cc3cc(Cl)ccc3OC1)CCC2 (stereo not drawn),9.21
2,O=C(Cc1cccs1)N1CCC2(CCCN(CC3CCOCC3)C2)C1 (stereo not drawn),54.62
3,Cc1ccc(NC(=O)N2CCOC(C(N)=O)C2)cc1C(F)(F)F (stereo not drawn),33.11
4,Cc1cc(OCC(=O)NS(=O)(=O)c2c(C)noc2C)ccc1Cl,-12.48
5,c1cnnc(N2CCCC(NCc3cccc4c3OCO4)C2)c1 (stereo not drawn),-9.98
6,CCC=C(C)C(=O)NCc1ccnc(OC2CCOCC2)c1,4.54
7,O=C(O)c1c(Cl)ncn1-c1ccccc1,19.33
8,CC(C)Cc1cc(NC(=O)c2n[nH]c3ccccc23)n(C)n1,64.16
9,O=C(NCCO)c1coc(Cn2cnc3ccccc32)n1,5.82
10,Nc1ncc(-c2ccc(F)cc2)c(C2CCCNC2)n1 (stereo not drawn),54.2
11,CSCCc1n[nH]c2c1CN(S(=O)(=O)c1cn(C)c(C)n1)CC2,41.07
12,Cc1cc(C(=O)N2CCCC(O)(CN3CCCC3)C2)ccc1Cl (stereo not drawn),19.36
13,Cc1cc(-c2cnc(C)nc2CN(C)C(=O)c2ccccn2)on1,-0.54
14,O=C(NCCn1ccc(-c2ccncc2)n1)C1CC1,-19.3
15,O=C(CC1CC1)N[C@@H]1CN(Cc2ccco2)C[C@@H]2CCCO[C@@H]21,52.55
16,Cc1nnc2n1CCN(C(C(=O)N1CCCCC1)c1ccccc1)C2 (stereo not drawn),-40.65
17,c1cnc2c(c1)nc1n2[C@@H](CNCc2nccs2)COC1,-111.95
18,Cc1n[nH]cc1CNC1CCN(c2ccccc2)CC1,7.83
19,O=C(NC1CC1)C1CCN(c2nc3nc[nH]c(=O)c3s2)CC1,20.16
20,COc1ccc(CNC(=O)NC2CCN(CC3CCCC3)CC2)cn1,-17.01
21,CSc1nccc(N2CCC(NCc3ccc4nsnc4c3)CC2)n1,-60.25
22,Cn1cc(C(=O)NCc2ccc(OC3CCCCC3)nc2)ccc1=O,2.66
